Test results published in PubChem BioAssay (NCI).
About 83,000 compounds went through this panel and 20% of them were active in at least one assay; those are over-represented in the sample as a whole.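 Testing used 96-well plates and a 48-hour single-concentration exposure. Example: -40 means 40% of the starting cells died.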 Unmarked numbers belong to inactive results. Calls of active or inactive are those of the source. The calls were made as follows: active = growth percent below 10; inactive = the rest.

What was measured:
Assay in all cases: NCI-60 one-dose screen, 48 h (100 = growth as untreated, 0 = no growth, -100 = all killed)
Conditions in all cases: 10 µM unless noted
SR leukemia = test system: SR leukemia
RPMI-8226 leukemia = test system: RPMI-8226 leukemia
OVCAR-8 ovarian = test system: OVCAR-8 ovarian
OVCAR-5 ovarian = test system: OVCAR-5 ovarian
OVCAR-4 ovarian = test system: OVCAR-4 ovarian
SK-OV-3 ovarian = test system: SK-OV-3 ovarian
IGROV1 ovarian = test system: IGROV1 ovarian
OVCAR-3 ovarian = test system: OVCAR-3 ovarian
HS 578T breast = test system: HS 578T breast
NCI/ADR-RES ovarian = test system: NCI/ADR-RES ovarian
T-47D breast = test system: T-47D breast
BT-549 breast = test system: BT-549 breast
MDA-MB-435 melanoma = test system: MDA-MB-435 melanoma
SW-620 colon = test system: SW-620 colon
MCF7 breast = test system: MCF7 breast
HCT-116 colon = test system: HCT-116 colon
HCC-2998 colon = test system: HCC-2998 colon
KM12 colon = test system: KM12 colon

SMILES | growth (SR leukemia) | growth (RPMI-8226 leukemia) | growth (OVCAR-8 ovarian) | growth (OVCAR-5 ovarian) | growth (OVCAR-4 ovarian) | growth (SK-OV-3 ovarian) | growth (IGROV1 ovarian) | growth (OVCAR-3 ovarian) | growth (HS 578T breast) | growth (NCI/ADR-RES ovarian) | growth (T-47D breast) | growth (BT-549 breast) | growth (MDA-MB-435 melanoma) | growth (SW-620 colon) | growth (MCF7 breast) | growth (HCT-116 colon) | growth (HCC-2998 colon) | growth (KM12 colon)
CC(C)N1C(=O)/C(=C2\SC(=S)N(C(C)C)C2=O)SC1=S | 109% | 92.9% | 96.5% | 88% | 89.6% | 113% | 94.4% | 98.4% | 91.4% | 95.7% | 82.8% | 98.7% | 100% | 94.9% | 96.8% | 95% | 98.3% | 99.9%
CCOC(=O)/C(C#N)=C1/NNC(=Nc2cccnc2)S1 | 118% | 107% | 92.2% | 102% | 100% | 85.7% | 111% | 101% | 96.7% | 105% | 88.7% | 103% | 99.2% | 94.9% | 106% | 91.9% | 113% | 102%
O=C(N/N=C/c1cc2ccccc2n2nnnc12)Nc1ccccc1 | 87.4% | 101% | 103% | 106% | 108% | 112% | 112% | 111% | 109% | 105% | 108% | 114% | 102% | 107% | 92.3% | 113% | 108% | 104%
O=C(CCN1CCCC1)Nc1ccc2c(Nc3ccc(Br)cc3)c3ccccc3nc2c1 | -22.6% (active) | -34.9% (active) | 5.94% (active) | 41.9% | -20.2% (active) | 57.5% | -21.1% (active) | -65.1% (active) | 58.6% | 20.3% | 13.6% | 47.9% | -88% (active) | -64.8% (active) | -66.8% (active) | -57.6% (active) | -73.4% (active) | -59.2% (active)
CCOC(=O)Oc1c(OC)cc(C(=O)c2ccc(OC)c(O)c2OC)cc1OC | 28% | 21% | 28.5% | 76.6% | 75.3% | 31.6% | 41.8% | -1.93% (active) | 14.7% | -9.66% (active) | 43.8% | 40.1% | -47.4% (active) | 20.5% | 19.5% | 9.57% (active) | 39.7% | 25.7%
c1ccc(-c2c(-c3ccccc3)[n+](Cc3ccc4ccccc4c3)c(-c3cccc4ccccc34)n2Cc2ccc3ccccc3c2)cc1 | -36.5% (active) | -38.7% (active) | -44.4% (active) | -47.8% (active) | -81% (active) | -50.3% (active) | -71.4% (active) | -88% (active) | -26.9% (active) | -18.9% (active) | -73.4% (active) | -63.7% (active) | -58.6% (active) | -66.1% (active) | -15% (active) | -74.4% (active) | -74.5% (active) | -77.7% (active)
O=S(=O)(NCCCNc1nccc(-c2c(-c3cccc(O)c3)nc3occn23)n1)c1ccc(Cl)cc1 | 87.1% | 81% | 77.5% | 130% | 108% | 75.4% | 59.7% | 93.2% | 92.8% | 112% | 64.2% | 102% | 33.8% | 109% | 82.6% | 61.9% | 120% | 86.2%
CCOC(=O)c1cc(C(=O)c2cc(OC)cc(OC)c2)n2ccc3ccccc3c12 | 116% | 108% | 89.9% | 98% | 88.8% | 98.2% | 102% | 112% | 82.5% | 92.8% | 95% | 74.7% | 99.5% | 102% | 99.2% | 84% | 108% | 100%
Nc1nc(Nc2ccccc2SSc2ccccc2Nc2nc(N)nc(-c3cccs3)n2)nc(-c2ccsc2)n1 | 31.3% | 71.9% | 76.9% | 118% | 70.4% | 110% | 58.9% | 90.4% | 93.3% | 4.43% (active) | 56.2% | 86% | 98.1% | 80.4% | 68.1% | 84.9% | 111% | 67.6%
OC(c1cccc(C(F)(F)F)c1)c1cnccc1NC1CCCCC1 (stereo not drawn) | 51.6% | 29.9% | 86.9% | 95.3% | 74.7% | 95.9% | 76.3% | 81.1% | 80.6% | 79.1% | 49.1% | 93.5% | 86.6% | 77.6% | 71.4% | 51.1% | -11.3% (active) | 80.8%
Cc1ccc(S(=O)(=O)NNC(=O)/C(=C\c2ccc(Cl)cc2)c2nc3ccccc3s2)cc1 | 72.8% | 87% | 88.1% | 110% | 94.2% | 105% | 91.4% | 96% | 98.1% | 97.8% | 95% | 106% | 96.9% | 93.6% | 78.7% | 84.3% | 103% | 96.6%
Fc1ccc(-c2cn3c(nc4ccccc43)c(-c3ccccc3)n2)cc1 | 91.5% | 111% | 73.7% | 111% | 67.1% | 105% | 81.8% | 111% | 76.7% | 89.3% | 86.2% | 105% | 98% | 95.8% | 92.8% | 89.1% | 98.9% | 92.1%
CCCOC(=O)N[C@H]1CCc2cc(OC)c(OC)c(OC)c2-c2ccc(SC)c(=O)cc21 | 4.77% (active) | 5.39% (active) | 23.6% | 33.9% | 40.5% | 42.7% | 17.5% | -42.1% (active) | 5.68% (active) | 5.94% (active) | 39.3% | 10.2% | -40.4% (active) | 18.4% | 15.6% | 7.65% (active) | 23% | -11.3% (active)
N#Cc1c(NC(=O)NCc2ccccc2)sc2c1CCCC2 | 23.3% | 17.7% | 26.8% | 46% | 48.4% | 35.1% | 28.8% | -15.7% (active) | 9.64% (active) | 11.1% | 40% | 24.1% | -35.3% (active) | 24% | 19.5% | 12.2% | 22.4% | 20.5%
O=S(=O)(NCCNc1nccc(-c2c(-c3cccc(O)c3)nc3occn23)n1)c1cccc(F)c1 | 84.7% | 97% | 89.9% | 128% | 121% | 91.8% | 50.5% | 94.7% | 101% | 107% | 73.7% | 104% | 34.3% | 115% | 57% | 70.4% | 129% | 88.2%
O=C(Cn1c[n+](CC(=O)c2ccc(-c3ccccc3)cc2)c2ccccc21)Nc1cccc2cccnc12 | -17.1% (active) | -30.2% (active) | 20% | 62.8% | 10.3% | 50.5% | -38.2% (active) | -1.51% (active) | 33.5% | 96.7% | 10.8% | -9.9% (active) | 7.5% (active) | 36.1% | 12.6% | 11.9% | 6.56% (active) | -31.5% (active)
